Experimental data published in PubChem BioAssay (NCI).
Compounds without any hit were thinned out: in the full panel of roughly 83,000, 20% have a hit.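 Step 1: grow cells in 96-well plates. Step 2: add test compound at a single concentration. Step 3: incubate 48 h. Step 4: record percent growth.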 A number with no mark means an inactive call. Activity calls are given as the source filed them. Rule for the calls: active = growth percent below 10; inactive = the rest.

Experiments:
Experiment in all cases: NCI-60 one-dose screen, 48 h (100 = growth as untreated, 0 = no growth, -100 = all killed)
Conditions in all cases: 10 µM
SK-MEL-2 melanoma = test system: SK-MEL-2 melanoma
EKVX NSCLC = test system: EKVX NSCLC
SN12C renal = test system: SN12C renal
UO-31 renal = test system: UO-31 renal
TK-10 renal = test system: TK-10 renal
ACHN renal = test system: ACHN renal
CAKI-1 renal = test system: CAKI-1 renal
A498 renal = test system: A498 renal
CCRF-CEM leukemia = test system: CCRF-CEM leukemia
MOLT-4 leukemia = test system: MOLT-4 leukemia
RPMI-8226 leukemia = test system: RPMI-8226 leukemia
OVCAR-8 ovarian = test system: OVCAR-8 ovarian
OVCAR-5 ovarian = test system: OVCAR-5 ovarian
OVCAR-4 ovarian = test system: OVCAR-4 ovarian
SK-OV-3 ovarian = test system: SK-OV-3 ovarian
IGROV1 ovarian = test system: IGROV1 ovarian
OVCAR-3 ovarian = test system: OVCAR-3 ovarian
HS 578T breast = test system: HS 578T breast
NCI/ADR-RES ovarian = test system: NCI/ADR-RES ovarian

Row | Compound | growth (SK-MEL-2 melanoma) | growth (EKVX NSCLC) | growth (SN12C renal) | growth (UO-31 renal) | growth (TK-10 renal) | growth (ACHN renal) | growth (CAKI-1 renal) | growth (A498 renal) | growth (CCRF-CEM leukemia) | growth (MOLT-4 leukemia) | growth (RPMI-8226 leukemia) | growth (OVCAR-8 ovarian) | growth (OVCAR-5 ovarian) | growth (OVCAR-4 ovarian) | growth (SK-OV-3 ovarian) | growth (IGROV1 ovarian) | growth (OVCAR-3 ovarian) | growth (HS 578T breast) | growth (NCI/ADR-RES ovarian)
1 | O=C1NC(=NC23CC4CC(CC(C4)C2)C3)N/C1=C\c1ccc2ncoc2c1 | -92.4% (active) | -14% (active) | 2.78% (active) | 1.68% (active) | 24.2% | -10.4% (active) | 7.48% (active) | -5.36% (active) | -6.48% (active) | 10.6% | -4.5% (active) | 13.4% | -14.4% (active) | 13.4% | 26.8% | 3.59% (active) | 24.1% | -0.689% (active) | 4.58% (active)
2 | N#Cc1c(-c2ccc(F)cc2)nc(SCc2ccc(F)cc2)nc1N1CCOCC1 | 78.7% | 60.1% | 72.9% | 86% | 77.6% | 46.7% | 30.7% | 71.9% | 87.1% | 91.6% | 92.7% | 54.8% | 83.1% | 60.5% | 39.6% | 90.9% | 75.2% | 25.7% | 63.5%
3 | O=C1NC(=NC23CC4CC(CC(C4)C2)C3)N/C1=C\c1ccc2ncsc2c1 | -23.3% (active) | -0.13% (active) | 8.93% (active) | 2.14% (active) | 17.8% | 3.03% (active) | 5.17% (active) | -11.3% (active) | 9.69% (active) | -5.73% (active) | -14.7% (active) | 10.5% | -7.67% (active) | 8.44% (active) | 25.1% | 4.69% (active) | -6.21% (active) | -0.802% (active) | -10.5% (active)
4 | COc1ccccc1[C@H]1C(C(=O)c2ccc(O)cc2)C2(N[C@@H]1c1ccccc1)C(=O)Nc1ccc(Br)cc12 (stereo not given in full) | 32.1% | 30% | 25% | 27.9% | 51% | 31.9% | 18.7% | 37.4% | 22% | -9.09% (active) | 30.3% | 37.5% | 62.7% | 41.1% | 61.4% | 19.2% | -29.1% (active) | 36.3% | 57.7%
5 | Clc1ccc(/C=N/Nc2ncnc3sc4c(c23)CCN(Cc2ccccc2)C4)cc1 | 93.5% | 56.7% | -62.4% (active) | 22.1% | -76.1% (active) | 27.4% | 34.5% | -32.2% (active) | -24.2% (active) | 4.13% (active) | 14% | -56.2% (active) | -18.8% (active) | -75.9% (active) | 30.3% | 34.4% | -79.9% (active) | – | -55.2% (active)
6 | COc1ccc(C(=O)Nc2ccc(-c3ccc4c(c3)NC(=O)/C4=C\c3ccc[nH]3)cc2)cc1 | 99.5% | 7.85% (active) | 64.9% | 81.3% | 98.8% | 60.7% | 72.7% | 118% | 26% | 55.6% | 65.5% | -22.3% (active) | 51.8% | -36.8% (active) | 79.2% | 65.9% | 9.86% (active) | -0.0796% (active) | -42.8% (active)
7 | COc1ccccc1[C@H]1C(C(=O)c2ccc(Cl)cc2)C2(N[C@@H]1c1ccccc1)C(=O)Nc1ccc(Cl)cc12 (stereo not given in full) | -76.2% (active) | 8.9% (active) | -66.3% (active) | 6.99% (active) | 31.4% | 3.8% (active) | 8.2% (active) | 13.1% | 5.19% (active) | -21.1% (active) | 6.41% (active) | 12.2% | -8.45% (active) | 24% | 28.8% | 22.1% | 3.66% (active) | -2.19% (active) | -65.5% (active)
8 | Cc1cc(C)nc(NS(=O)(=O)c2ccc(N/C(N)=N/c3nccc(-c4ccccc4)n3)cc2)n1 | 89.5% | 43% | 73.6% | 34.7% | 76.4% | 61.7% | 43.6% | 71.2% | 67.7% | 38.8% | 60.8% | 77.7% | 76.1% | 67.3% | 52.9% | 38.9% | 86.8% | 48.1% | 84.5%
9 | CC(=O)Nc1ccc(-n2cnc3cc(-c4ccc(O)cc4)ccc32)cc1C | 19.9% | 61.6% | 40.4% | 35.5% | 73.9% | 43.1% | 44.2% | 92.1% | 65.1% | 64.7% | 42.7% | 58% | 72.7% | 70.2% | 78.8% | 80.2% | 80.3% | 64.6% | 29.4%
10 | CN1CCN(Cc2ccc(C(=O)Nc3cccc(Nc4ccc5cc(O)ccc5n4)c3)cc2C(F)(F)F)CC1 | -95% (active) | -40.7% (active) | -64% (active) | -36.8% (active) | 24% | -56.8% (active) | -28% (active) | 148% | -37.1% (active) | -41.1% (active) | -51.3% (active) | 4.28% (active) | -25% (active) | 6.75% (active) | 26.3% | -37.8% (active) | -58.9% (active) | -2.79% (active) | 28.6%
11 | CCCn1c(=O)c2[nH]c(-c3ccc(OCc4nc5ccc(C)cc5[nH]4)cc3)nc2n(CCC)c1=O | 52.1% | 9.33% (active) | -5.67% (active) | -91% (active) | -51.8% (active) | -88.2% (active) | 6.1% (active) | -79.8% (active) | 46.8% | 15.2% | 29.3% | 17.3% | 40.6% | 0.252% (active) | 4.62% (active) | 37% | 18.2% | – | 31.7%
12 | CCN1CCN(Cc2ccc(NC(=O)c3cccc(-n4cc(-c5ccc(NC(C)=O)nc5)nn4)c3)cc2C(F)(F)F)CC1 | 106% | 105% | 95.9% | 107% | 149% | 109% | 88.9% | 213% | 39.2% | 80.3% | 80.6% | 99% | 158% | 98% | 96.6% | 127% | 131% | – | 100%
